Results filed as inconclusive are left out. A number with no mark means an inactive call. The call rests on the fitted dose curve; in most records, active means well fitted inhibition curve with a large enough effect; inconclusive means small, poorly fitted or top-dose-only effect; inactive means flat fitted curve, though single readings scatter.
Experiment: Drug repurposing screens with cells derived from glioblastoma tumor samples (AID 1345199); further: nearly all actives have a fitted effect of over 40% in size
Settings: GBM patient neurospheres viability, ATP luminescence, 48 h; at 20 µM (top of the series); tumour line C
Method in brief: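 Primary testing used CD133+ neurospheres from four GBM patients, seven concentrations, 48 h exposure and ATP-based viability; confirmation added three slower-growing patient lines.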
On the % scale 0 is the no-effect control and ±100 the full control effect.

SMILES | activity, negative = cell killing [%]
Cn1nnnc1SCC1=C(C(=O)O)N2C(=O)[C@@H](NC(=O)[C@H](O)c3ccccc3)[C@H]2SC1 | -9.7
CC(C)(C)NC[C@H](O)COc1ccccc1C1CCCC1 | 19
CCCCC/C=C\CCC(=O)N[C@H]1[C@H](Oc2c3cc4cc2Oc2ccc(cc2Cl)[C@@H](O[C@@H]2O[C@H](CO)[C@@H](O)[C@H](O)[C@H]2NC(C)=O)[C@@H]2NC(=O)[C@H](NC(=O)[C@@H]4NC(=O)[C@H]4NC(=O)[C@@H](Cc5ccc(c(Cl)c5)O3)NC(=O)[C@H](N)c3ccc(O)c(c3)Oc3cc(O)cc4c3)c3ccc(O)c(c3)-c3c(O[C@H]4O[C@H](CO)[C@@H](O)[C@H](O)[C@@H]4O)cc(O)cc3[C@@H](C(=O)O)NC2=O)O[C@H](CO)[C@@H](O)[C@@H]1O | -16.8

Same assay, conditions: GBM patient neurospheres viability, ATP luminescence, 48 h; at 21.2 µM (top of the series); tumour line B

SMILES | activity, negative = cell killing [%]
COc1c(O[C@@H]2O[C@H](CO)[C@@H](O)[C@H](O)[C@H]2O)cc2c(c1OC)-c1ccc(SC)c(=O)cc1[C@@H](NC(C)=O)CC2 | -28.7
Cn1nnnc1SCC1=C(C(=O)O)N2C(=O)[C@@H](NC(=O)[C@H](O)c3ccccc3)[C@H]2SC1 | -12.5
CCCCC/C=C\CCC(=O)N[C@H]1[C@H](Oc2c3cc4cc2Oc2ccc(cc2Cl)[C@@H](O[C@@H]2O[C@H](CO)[C@@H](O)[C@H](O)[C@H]2NC(C)=O)[C@@H]2NC(=O)[C@H](NC(=O)[C@@H]4NC(=O)[C@H]4NC(=O)[C@@H](Cc5ccc(c(Cl)c5)O3)NC(=O)[C@H](N)c3ccc(O)c(c3)Oc3cc(O)cc4c3)c3ccc(O)c(c3)-c3c(O[C@H]4O[C@H](CO)[C@@H](O)[C@H](O)[C@@H]4O)cc(O)cc3[C@@H](C(=O)O)NC2=O)O[C@H](CO)[C@@H](O)[C@@H]1O | -7.38

Same assay, conditions: GBM patient neurospheres viability, ATP luminescence, 48 h; at 21.2 µM (top of the series); tumour line D

SMILES | activity, negative = cell killing [%]
COc1c(O[C@@H]2O[C@H](CO)[C@@H](O)[C@H](O)[C@H]2O)cc2c(c1OC)-c1ccc(SC)c(=O)cc1[C@@H](NC(C)=O)CC2 | -5.86
Cn1nnnc1SCC1=C(C(=O)O)N2C(=O)[C@@H](NC(=O)[C@H](O)c3ccccc3)[C@H]2SC1 | -10.9
CCCCC/C=C\CCC(=O)N[C@H]1[C@H](Oc2c3cc4cc2Oc2ccc(cc2Cl)[C@@H](O[C@@H]2O[C@H](CO)[C@@H](O)[C@H](O)[C@H]2NC(C)=O)[C@@H]2NC(=O)[C@H](NC(=O)[C@@H]4NC(=O)[C@H]4NC(=O)[C@@H](Cc5ccc(c(Cl)c5)O3)NC(=O)[C@H](N)c3ccc(O)c(c3)Oc3cc(O)cc4c3)c3ccc(O)c(c3)-c3c(O[C@H]4O[C@H](CO)[C@@H](O)[C@H](O)[C@@H]4O)cc(O)cc3[C@@H](C(=O)O)NC2=O)O[C@H](CO)[C@@H](O)[C@@H]1O | -14.2

Same assay, conditions: GBM patient neurospheres viability, ATP luminescence, 48 h; at 45.9 µM (top of the series); tumour line B

SMILES | activity, negative = cell killing [%]
NC(=O)[C@@H]1C[C@]2(NC(=O)NC2=O)c2cc(F)ccc2O1 | -9.48
C[C@H](O)CN(C)C | -3.73
CNC(=O)[C@H](Cc1c[nH]c2ccccc12)NC(=O)[C@@H](CC(=O)NO)CC(C)C | -23.5
COc1cc(S(C)=O)ccc1-c1nc2ncccc2[nH]1 (stereo not drawn) | -1.29
COc1ccc(-c2noc(CC(=O)O)c2-c2ccc(OC)cc2)cc1 | -13.4
C[C@H](NCCc1ccc(O)cc1)[C@H](O)c1ccc(O)cc1 | -2.5
CC(C)(C)NCC(O)c1ccc(O)c(CO)n1 (stereo not drawn) | -4.38
O=C(O)C1=C(CSc2nnnn2CS(=O)(=O)O)CS[C@@H]2[C@H](NC(=O)[C@H](O)c3ccccc3)C(=O)N12 | -15.2
CC1CC(O)CC(C)(C)C1 (stereo not drawn) | -5.77
CC1CCCCN1CCCOC(=O)c1ccccc1 (stereo not drawn) | -12.2
Cc1cc(C)c(NC(=O)C[C@H](CC(=O)O)c2cccc3ccccc23)c(C(=O)N2CCC3(CCCC3)CC2)c1 | -14
CC(C)CCC[C@@H](C)[C@H]1CC[C@H]2[C@@H]3CC[C@@H]4C[C@H](O)CC[C@]4(C)[C@H]3CC[C@]12C | -2.13
C=CCCCCCCCCC(=O)OC | -4.31
CCCCCCCCCCCC(=O)OC[C@@H](O)C1OC[C@H](O)[C@H]1O (stereo partly drawn) | -6.52
CC(C)C[C@@H](NC(=O)[C@@H](O)[C@H](N)Cc1ccccc1)C(=O)O | -12.5
COc1ccc(/C=N/NC(=O)c2ccncc2)c(C(=O)O)c1OC | -18.2
NC(=O)Oc1ccc(Cc2ccccc2)cc1 | -5.11

SMILES | activity, negative = cell killing [%]
CCN(CC)C(=O)[C@]1(c2ccccc2)C[C@@H]1CN | -4.91
C=CCN1CCCC1CNC(=O)c1cc(S(N)(=O)=O)cc(OC)c1OC (stereo not drawn) | -7.52
NC(Cc1ccccc1)C(=O)O (stereo not drawn) | -8.84
O=C(O)COc1ccccc1/C=N/NC(=O)c1ccncc1 | -7.55
COc1ccc(/C=C/C(=O)O)cc1 | 6.24
CC(CCc1ccc(O)cc1)NCC(O)c1ccc(O)cc1 (stereo not drawn) | 1.78
OC[C@H]1OC([S-])[C@H](O)[C@@H](O)[C@@H]1O.[Au+] (stereo partly drawn) | -5.43
O=S(=O)(O)CCCS(=O)(=O)O | -8.81
CCCCC[C@H](O)/C=C/[C@H]1[C@H](O)CC(=O)[C@@H]1C/C=C\CCCC(=O)O | -2.11
C[C@@H]1C[C@H]2[C@@H]3C[C@H](F)C4=CC(=O)C=C[C@]4(C)[C@@]3(Cl)[C@@H](O)C[C@]2(C)[C@H]1C(=O)COC(=O)C(C)(C)C | -18.4
Cc1cc2nc3c(=O)[nH]c(=O)nc-3n(C[C@H](O)[C@H](O)[C@H](O)COP(=O)(O)OP(=O)(O)OC[C@H]3O[C@@H](n4cnc5c(N)ncnc54)[C@H](O)[C@@H]3O)c2cc1C | -13.1
C[C@@H]1C[C@H]2[C@@H]3CCC4=CC(=O)C=C[C@]4(C)[C@@]3(F)[C@@H](O)C[C@]2(C)[C@@]1(O)C(=O)COC(=O)c1cccc(S(=O)(=O)O)c1 | -14.3
CCCCCCCCCCCCCCCC(=O)OC[C@@H](O)[C@H]1OC[C@H](O)[C@H]1O | -4.52
CO/N=C(\C(=O)N[C@@H]1C(=O)N2C(C(=O)[O-])=C(C[n+]3cccc4c3CCC4)CS[C@H]12)c1csc(N)n1 | -11.7
C[C@@H](O)[C@H]1C(=O)N2C(C(=O)[O-])=C(SC3Cn4cnc[n+]4C3)[C@H](C)[C@H]12 (stereo partly drawn) | -14.6
CC(=O)N[C@@H](C=O)[C@@H](O)[C@H](O)[C@H](O)CO | -6.52
CNC(=O)OCc1cccc(COC(=O)NC)n1 | -20.8

Reference: PubChem BioAssay (NCATS)
